Reference: PubChem BioAssay (EPA / NIEHS)
Where “and” joins values, the source holds several entries; their conditions need not be identical. Equal entries are not always repeated. Records with an inconclusive call do not appear. The source holds several records for some structures; these can differ, active in one and inactive in another. Calls of active or inactive are those of the source. How the source made its calls, unless noted: active means hit-call score of the fitted dose curve at least 0.9, where 1 is the maximum; inactive means score below 0.9.

Key:
[1] = ATG_PBREM_CIS: Attagene CIS-FACTORIAL HepG2 Assay for human Phenobarbital-responsive Enhancer Module (PBREM) (AID 2282955); conditions: HepG2 PBREM cis-reporter, Attagene multiplexed transcription; actives raise or lower the signal
In short: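 After a 24 h incubation with test chemical, transfected HepG2 cells yield total RNA; reporter-specific RT-PCR products are fluorescently labelled, HpaI-digested and resolved by capillary electrophoresis against ROX size standards.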

[2] = target: Paired box protein Pax-6 (Homo sapiens) (UniProt P26367); experiment: ATG_Pax6_CIS: Attagene CIS-FACTORIAL HepG2 Assay for human Paired Box 6 (PAX6) (AID 2282956); conditions: HepG2 CIS-FACTORIAL PAX6 reporter transcription, RNA readout; actives raise or lower the signal
In short: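 DMSO-referenced bidirectional fits of reporter mRNA fluorescence; HepG2 with transient cis-promoter MRTUs, 24 h post-dose, RT-PCR plus capillary electrophoresis detection.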

[3] = ATG_PXRE_CIS: Attagene CIS-FACTORIAL HepG2 Assay for human Pregnane X Receptor Element (PXRE) (AID 2282957); conditions: HepG2 Attagene CIS-FACTORIAL PXRE reporter, mRNA; actives raise or lower the signal
In short: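 Using HepG2 transfected with multiple reporter transcription units, endogenous factor-driven transcription was scored as reporter mRNA after 24 h exposure.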

[4] = ATG_PPRE_CIS: Attagene CIS-FACTORIAL HepG2 Assay for human Peroxisome Proliferator-activated Response Element (PPRE) (AID 2282958); conditions: HepG2 PPRE cis-element reporter, Attagene transcription factor profiling; actives raise or lower the signal
In short: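 Multiplexed reporter transcription units under cis-regulatory promoters were transfected into HepG2 cells to capture endogenous factor activity. A 24 h incubation preceded RNA isolation and fluorescent RT-PCR fragment analysis.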

[5] = ATG_RORE_CIS: Attagene CIS-FACTORIAL HepG2 Assay for human RAR-related Orphan Receptor Element (RORE) (AID 2282959); conditions: HepG2 Attagene cis-factorial RORE reporter, mRNA; actives raise or lower the signal
In short: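 Fluorescence intensity of reporter-specific cDNA fragments, separated by capillary electrophoresis, gives the signal. Source: HepG2 liver cells transiently transfected with cis-element reporters and exposed 24 h; DMSO-normalized bidirectional fit.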

[6] = ATG_Sox_CIS: Attagene CIS-FACTORIAL HepG2 Assay for human SRY-box transcription factor (SOX) (AID 2282960); conditions: HepG2 Attagene cis-factorial SOX reporter, mRNA; actives raise or lower the signal
In short: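 After 24 h of chemical treatment, transfected HepG2 reporter cells are lysed for total RNA. Transcript levels come from RT-PCR with labelled primer extension and capillary electrophoresis, analysed bidirectionally versus DMSO.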

[7] = target: Transcription factor Sp1 (Homo sapiens) (UniProt P08047); experiment: ATG_Sp1_CIS: Attagene CIS-FACTORIAL HepG2 Assay for human Specificity Protein 1 (Sp1) (AID 2282961); conditions: HepG2 Sp1 cis-reporter transcription, actives raise or lower the signal
In short: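 Sp1-driven reporter mRNA, read as capillary electrophoresis fluorescence after RT-PCR, in transiently transfected HepG2 cells dosed for 24 h; signal change in either direction relative to DMSO.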

[8] = ATG_SREBP_CIS: Attagene CIS-FACTORIAL HepG2 Assay for human Sterol Regulatory Element Binding (SREBP) (AID 2282962); conditions: HepG2 Attagene cis-factorial SREBP reporter, mRNA; actives raise or lower the signal
In short: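 In this cis-format assay, HepG2 liver cells express reporters controlled by promoter elements responsive to native transcription factors. Exposure lasts 24 h; reporter mRNA fluorescence from capillary electrophoresis gives the signal, fitted bidirectionally against DMSO.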

[9] = target: Signal transducer and activator of transcription 3 (Homo sapiens) (UniProt P40763); experiment: ATG_STAT3_CIS: Attagene CIS-FACTORIAL HepG2 Assay for human Signal Transducer and Activator of Transcription 3 (STAT3) (AID 2282963); conditions: HepG2, Attagene cis-factorial STAT3 reporter transcription; actives raise or lower the signal
In short: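 Uses human liver HepG2 transiently carrying cis-regulated reporter transcription units. Following 24 h dosing, reporter mRNA induction was detected by RT-PCR and capillary electrophoresis, analysed bidirectionally versus DMSO.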

[10] = ATG_TA_CIS: Attagene CIS-FACTORIAL HepG2 Assay for human TA Basal Promoter (AID 2282964); conditions: HepG2 Attagene CIS-factorial TA basal promoter reporter; actives raise or lower the signal
In short: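 HepG2 cells transiently transfected with multiple reporter units under cis promoter elements, reporting endogenous transcription factor activity; this endpoint tracks the TA basal promoter as background control. Reporter mRNA after 24 h dosing measured by RT-PCR/capillary electrophoresis; bidirectional fits versus DMSO.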

[11] = ATG_TCF_b_cat_CIS: Attagene CIS-FACTORIAL HepG2 Assay for human T-Cell-Factor with beta-catenin (TCF/b-cat) (AID 2282965); conditions: HepG2 TCF/beta-catenin cis-reporter transcription, actives raise or lower the signal
In short: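 In this cis-format system, transfected HepG2 cells report endogenous transcription factor activity. Readout after 24 h exposure is reporter transcript abundance from RT-PCR and capillary electrophoresis, analysed for gain or loss of signal versus DMSO.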

[12] = ATG_TAL_CIS: Attagene CIS-FACTORIAL HepG2 Assay for human TAL Basal Promoter (AID 2282966); conditions: HepG2 Attagene cis-factorial TAL promoter reporter; actives raise or lower the signal;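 further: background control endpoint measuring basal TAL promoter reporter mRNA not a specific factor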
In short: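 After 24 hours of chemical exposure, transfected HepG2 cells yielded RNA that was converted to 6-FAM-labelled, HpaI-digested reporter fragments for capillary electrophoresis. Values derive from bidirectional fitting against DMSO controls.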

[13] = ATG_TGFb_CIS: Attagene CIS-FACTORIAL HepG2 Assay for human Transforming Growth Factor (TGF) (AID 2282967); conditions: HepG2 Attagene CIS TGFb reporter, mRNA transcription; actives raise or lower the signal
In short: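 HepG2 cells transiently transfected with cis-promoter-driven multiple reporter units measure endogenous TF activity; reporter mRNA quantified at 24 h by RT-PCR, FAM labeling, HpaI digestion and capillary electrophoresis. Bidirectional fit vs DMSO.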

[14] = ATG_VDRE_CIS: Attagene CIS-FACTORIAL HepG2 Assay for human Vitamin D Receptor Element (VDRE) (AID 2282968); conditions: HepG2 VDRE cis-reporter transcription, actives raise or lower the signal
In short: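 Transfected HepG2 reporter cells, chemical treatment 24 h. RNA isolated, cDNA amplified with reporter-specific primers, products analysed by capillary electrophoresis. Endpoint fitted in both directions versus DMSO.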

[15] = target: Nuclear receptor subfamily 1 group I member 3 (Homo sapiens) (UniProt Q14994); experiment: ATG_CAR_TRANS: Attagene TRANS-FACTORIAL HepG2 Assay for human Constitutive Androstane Receptor (CAR) (AID 2282969; active means hit-call score of the fitted dose curve at least 0.9, where 1 is the maximum;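 further: activators raise reporter mRNA above DMSO so AC50 marks induction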); conditions: HepG2 Attagene TRANS-FACTORIAL CAR reporter
In short: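 Steps: transient transfection of HepG2 with multiple GAL4-UAS reporter units; 24 h compound incubation; RNA isolation, RT-PCR, 6-FAM primer extension, HpaI digest; capillary electrophoresis. Gain-of-signal relative to DMSO negative control.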

[16] = target: Estrogen receptor (Homo sapiens) (UniProt P03372); experiment: ATG_ERa_TRANS: Attagene TRANS-FACTORIAL HepG2 Assay for human Estrogen Receptor alpha (ERa) (AID 2282970; active means hit-call score of the fitted dose curve at least 0.9, where 1 is the maximum); conditions: HepG2 Attagene TRANS ERa GAL4 reporter, mRNA
In short: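 Liver-derived HepG2 cells expressing chimeric nuclear receptor-Gal4 proteins from transient transfection were exposed for 24 hours. Gain of reporter mRNA signal versus DMSO, read by capillary electrophoresis of FAM-labelled PCR products, was recorded.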

[17] = target: Steroid hormone receptor ERR1 (Homo sapiens) (UniProt P11474); experiment: ATG_ERRa_TRANS: Attagene TRANS-FACTORIAL HepG2 Assay for human Estrogen-Related Receptor alpha (ERRa) (AID 2282971; active means hit-call score of the fitted dose curve at least 0.9, where 1 is the maximum); conditions: HepG2 Attagene TRANS reporter, ERRa transactivation
In short: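 Reporter transcript induction was quantified by RT-PCR and capillary electrophoresis of FAM-labelled, HpaI-cut products after 24 h treatment of HepG2 cells carrying transiently transfected GAL4-UAS reporter units and an exogenous ERRa-Gal4 fusion; activity scored as increase over DMSO.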

[18] = target: X-box-binding protein 1 (Homo sapiens) (UniProt P17861); experiment: ATG_Xbp1_CIS: Attagene CIS-FACTORIAL HepG2 Assay for human X-box Binding Protein 1 (XBP1) (AID 2282972); conditions: HepG2 XBP1 cis-element reporter, Attagene multiplex; actives raise or lower the signal
In short: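 Changes in reporter transcript abundance, read by RT-PCR and capillary electrophoresis, reflect endogenous transcription factor activity. Transfected HepG2 cells received compound for 24 hours; DMSO defined baseline for bidirectional analysis.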

[19] = ATG_GAL4_TRANS: Attagene TRANS-FACTORIAL HepG2 Assay for GAL4 (Internal Marker) (AID 2282976; active means hit-call score of the fitted dose curve at least 0.9, where 1 is the maximum); conditions: HepG2 Attagene TRANS GAL4 internal marker reporter
In short: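 First, HepG2 cells were transfected with reporter units under GAL4-UAS control. Next, they were treated with chemical for 24 h. Finally, RNA was reverse-transcribed, PCR-amplified, FAM-labelled and resolved by capillary electrophoresis, with induction scored against DMSO.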

[20] = ATG_M_19_TRANS: Attagene TRANS-FACTORIAL HepG2 Assay for M19 Transcription Factor (Internal Marker) (AID 2282974; active means hit-call score of the fitted dose curve at least 0.9, where 1 is the maximum); conditions: HepG2 Attagene TRANS-FACTORIAL M19 internal marker reporter
In short: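 Measured here: internal-marker reporter transcript from HepG2 cells transfected with MRTUs, harvested at 24 h. cDNA PCR products were 6-FAM labelled by primer extension, cut with HpaI for 2 h at 37 C, and resolved by CE.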

Measured: AC50

Sequence of Estrogen receptor (Homo sapiens) (P03372 whole entry, looked up, the tested form may be a part): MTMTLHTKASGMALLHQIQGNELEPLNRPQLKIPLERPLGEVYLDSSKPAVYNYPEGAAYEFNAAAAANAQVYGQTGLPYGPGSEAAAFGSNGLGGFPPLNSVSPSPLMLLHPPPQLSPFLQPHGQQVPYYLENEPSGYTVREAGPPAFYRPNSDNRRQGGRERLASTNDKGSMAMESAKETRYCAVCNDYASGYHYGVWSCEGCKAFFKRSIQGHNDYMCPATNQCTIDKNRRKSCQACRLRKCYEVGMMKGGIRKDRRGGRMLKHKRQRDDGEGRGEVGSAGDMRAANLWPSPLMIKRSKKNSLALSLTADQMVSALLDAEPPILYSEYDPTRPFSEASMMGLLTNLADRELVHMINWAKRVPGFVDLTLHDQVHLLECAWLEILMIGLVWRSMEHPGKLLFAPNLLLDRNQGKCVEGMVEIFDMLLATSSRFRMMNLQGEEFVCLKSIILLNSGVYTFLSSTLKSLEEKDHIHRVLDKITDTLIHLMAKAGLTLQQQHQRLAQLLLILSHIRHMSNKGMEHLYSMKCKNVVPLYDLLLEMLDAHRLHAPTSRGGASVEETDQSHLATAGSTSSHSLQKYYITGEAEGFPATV
Sequence of Steroid hormone receptor ERR1 (Homo sapiens) (P11474 whole entry, looked up, the tested form may be a part): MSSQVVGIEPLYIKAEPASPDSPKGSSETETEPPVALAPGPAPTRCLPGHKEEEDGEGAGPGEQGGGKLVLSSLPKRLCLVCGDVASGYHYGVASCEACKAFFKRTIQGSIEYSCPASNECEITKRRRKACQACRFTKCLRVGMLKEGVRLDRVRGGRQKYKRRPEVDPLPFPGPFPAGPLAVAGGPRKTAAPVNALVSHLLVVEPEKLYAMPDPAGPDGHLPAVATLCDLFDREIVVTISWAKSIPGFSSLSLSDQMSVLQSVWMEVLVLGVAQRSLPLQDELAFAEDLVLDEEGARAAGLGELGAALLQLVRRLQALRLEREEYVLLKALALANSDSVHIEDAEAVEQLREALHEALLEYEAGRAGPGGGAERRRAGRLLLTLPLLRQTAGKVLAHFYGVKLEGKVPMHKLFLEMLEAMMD
Sequence of X-box-binding protein 1 (Homo sapiens) (P17861 whole entry, looked up): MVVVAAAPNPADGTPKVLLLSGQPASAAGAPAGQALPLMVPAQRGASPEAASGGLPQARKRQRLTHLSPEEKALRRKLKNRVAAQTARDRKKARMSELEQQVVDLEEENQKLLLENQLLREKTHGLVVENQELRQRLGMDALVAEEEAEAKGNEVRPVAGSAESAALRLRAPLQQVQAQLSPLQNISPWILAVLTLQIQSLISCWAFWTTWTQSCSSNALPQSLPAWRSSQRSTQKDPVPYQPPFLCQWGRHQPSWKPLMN
Sequence of Signal transducer and activator of transcription 3 (Homo sapiens) (P40763 whole entry, looked up): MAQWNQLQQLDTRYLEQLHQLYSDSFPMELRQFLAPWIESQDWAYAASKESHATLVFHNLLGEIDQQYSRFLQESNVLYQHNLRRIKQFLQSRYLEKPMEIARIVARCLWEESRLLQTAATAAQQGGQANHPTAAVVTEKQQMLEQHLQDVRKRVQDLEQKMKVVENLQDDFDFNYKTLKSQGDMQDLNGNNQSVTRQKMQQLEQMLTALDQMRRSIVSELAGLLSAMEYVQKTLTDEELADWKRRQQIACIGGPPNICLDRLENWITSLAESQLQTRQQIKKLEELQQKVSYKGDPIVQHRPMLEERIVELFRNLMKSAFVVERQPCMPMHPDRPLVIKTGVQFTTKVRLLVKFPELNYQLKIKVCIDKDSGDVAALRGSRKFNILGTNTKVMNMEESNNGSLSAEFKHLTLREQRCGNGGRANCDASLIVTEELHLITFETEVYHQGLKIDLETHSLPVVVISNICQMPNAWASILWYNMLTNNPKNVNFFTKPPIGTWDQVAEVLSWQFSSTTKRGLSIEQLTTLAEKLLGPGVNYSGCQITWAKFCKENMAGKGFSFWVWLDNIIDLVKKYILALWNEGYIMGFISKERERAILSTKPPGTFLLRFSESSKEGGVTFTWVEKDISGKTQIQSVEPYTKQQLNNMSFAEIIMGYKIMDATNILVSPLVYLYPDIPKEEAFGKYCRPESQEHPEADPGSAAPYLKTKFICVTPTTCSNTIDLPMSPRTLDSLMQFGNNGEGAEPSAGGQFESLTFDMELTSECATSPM
Sequence of Transcription factor Sp1 (Homo sapiens) (P08047 whole entry, looked up): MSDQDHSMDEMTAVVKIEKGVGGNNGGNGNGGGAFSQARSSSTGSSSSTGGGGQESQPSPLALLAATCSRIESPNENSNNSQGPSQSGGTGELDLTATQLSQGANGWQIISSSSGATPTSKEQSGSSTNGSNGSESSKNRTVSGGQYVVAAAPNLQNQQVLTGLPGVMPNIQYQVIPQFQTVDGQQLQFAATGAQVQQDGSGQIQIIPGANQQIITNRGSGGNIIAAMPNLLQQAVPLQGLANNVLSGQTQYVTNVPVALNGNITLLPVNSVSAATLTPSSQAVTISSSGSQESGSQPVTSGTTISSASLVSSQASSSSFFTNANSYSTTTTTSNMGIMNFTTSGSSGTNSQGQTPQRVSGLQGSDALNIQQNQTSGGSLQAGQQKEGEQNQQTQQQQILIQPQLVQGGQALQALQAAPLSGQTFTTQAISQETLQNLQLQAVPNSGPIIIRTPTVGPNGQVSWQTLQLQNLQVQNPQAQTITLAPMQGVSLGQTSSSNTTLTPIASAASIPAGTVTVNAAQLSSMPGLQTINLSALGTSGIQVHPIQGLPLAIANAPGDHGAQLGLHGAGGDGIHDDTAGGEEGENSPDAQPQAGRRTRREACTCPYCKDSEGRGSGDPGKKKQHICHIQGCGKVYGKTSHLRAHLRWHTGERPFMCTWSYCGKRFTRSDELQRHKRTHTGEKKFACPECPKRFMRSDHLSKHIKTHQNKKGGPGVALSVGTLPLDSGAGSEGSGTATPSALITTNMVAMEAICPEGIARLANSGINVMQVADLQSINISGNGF
Sequence of Paired box protein Pax-6 (Homo sapiens) (P26367 whole entry, looked up): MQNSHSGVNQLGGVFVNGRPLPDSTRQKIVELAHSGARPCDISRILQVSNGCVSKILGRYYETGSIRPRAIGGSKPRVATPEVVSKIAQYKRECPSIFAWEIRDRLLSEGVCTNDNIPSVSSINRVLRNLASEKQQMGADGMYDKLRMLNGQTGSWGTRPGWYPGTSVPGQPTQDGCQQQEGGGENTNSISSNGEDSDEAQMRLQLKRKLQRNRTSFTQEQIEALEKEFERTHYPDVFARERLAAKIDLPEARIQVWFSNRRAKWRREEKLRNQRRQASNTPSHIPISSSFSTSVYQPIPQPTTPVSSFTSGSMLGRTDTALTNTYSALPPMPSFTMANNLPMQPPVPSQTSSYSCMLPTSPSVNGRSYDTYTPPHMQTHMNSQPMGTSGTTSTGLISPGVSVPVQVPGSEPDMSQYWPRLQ
Sequence of Nuclear receptor subfamily 1 group I member 3 (Homo sapiens) (Q14994 whole entry, looked up, the tested form may be a part): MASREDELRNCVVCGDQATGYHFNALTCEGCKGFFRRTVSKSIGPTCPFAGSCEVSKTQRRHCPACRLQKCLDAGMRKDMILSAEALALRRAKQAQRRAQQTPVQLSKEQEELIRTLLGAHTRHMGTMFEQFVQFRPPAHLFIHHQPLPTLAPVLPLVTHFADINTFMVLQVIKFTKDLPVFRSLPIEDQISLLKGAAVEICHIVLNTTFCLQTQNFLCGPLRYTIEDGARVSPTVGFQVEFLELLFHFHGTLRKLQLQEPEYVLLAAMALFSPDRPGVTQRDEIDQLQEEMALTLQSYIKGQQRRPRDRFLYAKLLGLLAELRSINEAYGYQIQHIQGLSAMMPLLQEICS

NCC(F)(F)C(F)(F)C(F)(F)C(F)(F)C(F)(F)C(F)(F)C(F)(F)F
not listed: [20]
inactive: all other assays above

O=C1OC2(c3ccccc31)c1cc(Br)c(O)c(Br)c1Oc1c2cc(Br)c(O)c1Br
inactive: [1] | [2] | [4] | [6] | [7] | [8] | [9] | [10] | [11] | [12] | [13] | [14] | [15] | [16] | [18] | [20] | [19]
active: [1] 52.2 µM | [3] 25.8 µM and 5.86 µM | [5] 74.9 µM and 46.2 µM | [14] 56.4 µM | [18] 66.7 µM

CCCCOCCO
not listed: [19]
inactive: all other assays above

CCCOC(=O)c1ccc(O)cc1
active: [2] 142 µM | [3] 34.2 µM and 60 µM | [4] 77.5 µM | [5] 128 µM | [8] 26.4 µM | [10] 162 µM | [14] 139 µM | [16] 6.31 µM and 20.8 µM | [18] 73.5 µM
inactive: [1] | [2] | [4] | [5] | [6] | [7] | [8] | [9] | [10] | [11] | [12] | [13] | [14] | [15] | [17] | [18] | [20] | [19]

CCOC(=O)CC(O)(CC(=O)OCC)C(=O)OCC
active: [3] 50.4 µM
inactive: [1] | [2] | [3] | [5] | [6] | [7] | [8] | [9] | [10] | [11] | [12] | [13] | [14] | [15] | [16] | [18] | [20] | [19]

CC[C@H](c1ccc(O)cc1)[C@@H](CC)c1ccc(O)cc1
active: [3] 3.02 µM [middle of 4 runs] | [11] 9.79 µM and 15.4 µM and 11.1 µM | [14] 3.47 µM and 2.97 µM
inactive: [1] | [2] | [4] | [5] | [6] | [7] | [8] | [9] | [10] | [11] | [12] | [13] | [14] | [15] | [18] | [20] | [19]

ClC1=C(Cl)C(Cl)(Cl)C(Cl)=C1Cl
active: [1] 13.5 µM | [2] 18.4 µM and 6.7 µM | [3] 16.2 µM and 6.82 µM | [7] 15.7 µM and 7.29 µM | [8] 11.1 µM | [9] 21.7 µM | [11] 15.4 µM | [12] 15 µM | [14] 14.7 µM and 7.29 µM | [16] 15.1 µM and 11.1 µM | [18] 13.4 µM and 7.05 µM
inactive: [1] | [4] | [5] | [6] | [8] | [9] | [10] | [11] | [12] | [13] | [20]

CCCCC(CC)COC(=O)CCCCC(=O)OCC(CC)CCCC (configuration not stated)
not listed: [15] | [17] | [19]
inactive: all other assays above

CCCCCCCCCCCCc1ccccc1S(=O)(=O)O
active: [3] 4.41 µM
not listed: [17] | [19]
inactive: all other assays above

CC1=C(/C=C/C(C)=C/C=C/C(C)=C/C(=O)O)C(C)(C)CCC1
active: [1] 6.62 µM | [2] 42.8 µM | [3] 1.48 µM and 1.26 µM | [4] 43.6 nM and 9.62 µM | [5] 8.89 µM | [6] 51.1 µM and 24.6 µM | [7] 11.9 µM | [10] 21.4 µM | [11] 23.7 µM and 102 µM | [14] 6.62 µM and 11.9 µM | [18] 44.3 µM and 8.86 µM
inactive: [1] | [2] | [5] | [7] | [8] | [9] | [10] | [12] | [13] | [20]

CCCCCCCCCCCCN1CCCC1=O
active: [3] 4.43 µM
not listed: [15] | [19]
inactive: all other assays above
